Data reported in PubChem BioAssay.
Unmarked numbers belong to inactive results. The rule behind the calls is not given here.

Molecular target: Pantothenate synthetase (Mycobacterium tuberculosis (strain ATCC 25618 / H37Rv)) (UniProt P9WIL5)
Assay: Coupled enzyme confirmation of inhibitors against recombinant Mtb PanC (AID 375);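 note: 0% = full reaction with vehicle and 100% = no enzyme background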
Conditions: coupled enzyme assay; at 10 µM, stronger effect = higher value

Sequence of Pantothenate synthetase (Mycobacterium tuberculosis (strain ATCC 25618 / H37Rv)) (P9WIL5 whole entry, looked up): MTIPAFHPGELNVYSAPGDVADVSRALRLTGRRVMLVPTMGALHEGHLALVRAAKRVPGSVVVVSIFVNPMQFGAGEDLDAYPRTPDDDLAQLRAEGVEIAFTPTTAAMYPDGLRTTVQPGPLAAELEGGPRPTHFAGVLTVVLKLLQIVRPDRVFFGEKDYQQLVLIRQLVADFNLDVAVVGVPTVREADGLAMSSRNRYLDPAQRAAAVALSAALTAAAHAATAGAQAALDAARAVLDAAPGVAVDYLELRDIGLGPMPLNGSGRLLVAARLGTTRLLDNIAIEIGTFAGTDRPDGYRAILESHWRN

SMILES | inhibition
Cc1onc(-c2c(Cl)cccc2Cl)c1C(=O)NCC1CCCO1 (stereo not given) | 0%
O=C1C(Cl)=C(N2CCOCC2)C(=O)N1CCc1ccccc1 | 4%
CNc1ccc(C(O)(C(F)(F)F)C(F)(F)F)cc1C(O)(C(F)(F)F)C(F)(F)F | 0%
CCCCCCCC(=O)OCC(=O)[C@@]1(O)CC[C@H]2[C@@H]3CCC4=CC(=O)CC[C@]4(C)[C@H]3[C@@H](O)C[C@@]21C | 1%
Brc1ccccc1-c1nc(-c2ccccc2)no1 | 0%
COc1cccc(NC(=O)COC(=O)c2cccnc2)c1 | 0%
CC1CCN(Cc2nc3c(c(=O)n(C)c(=O)n3C)n2Cc2cccc3ccccc23)CC1 | 0%
Nc1sccc1C(=O)c1ccc(Cl)cc1 | 0%
CCN(CC)C(=O)C1CCN(CC2CC=CCC2)CC1 (stereo not given) | 0%
COC(=O)c1ccc(CNC(=O)COc2ccccc2Br)o1 | 5%
CCC1Oc2ccc(C)cc2N(CC(=O)NCCCN2CCCCC2CC)C1=O (stereo not given) | 4%
Cc1cc(N2CCN(C)CC2)nc(N2CCOCC2)n1 | 0%
Cc1nn(-c2ccc(F)cc2)c2c1cc(C#N)c1nc3ccccc3n12 | 6%
CCOC(=O)N1CCN(C(=O)c2ccc3nc4ccsc4c(=O)n3c2)CC1 | 2%
Cn1c(=O)[nH]c(=O)c2c1nc(NCCCn1ccnc1)n2Cc1ccccc1 | 0%
O=C(c1ccccc1-c1nc(-c2ccccc2)no1)N1CCCC1 | 0%
COC(=O)c1ccccc1NC1c2ccccc2C(=O)N1c1cccnc1 (stereo not given) | 0%
CC1Cc2ccccc2N1C(=O)Cc1cccs1 (stereo not given) | 3%
COCCn1c(=O)[nH]c2cc(C(=O)NCc3cccnc3)ccc2c1=O | 2%
COc1ccc(-c2cc(C(F)(F)F)nc(SCCC(=O)N3CCOCC3)n2)cc1 | 1%
COCCn1c(C)cc(C(=O)COC(=O)c2ccc(N3CCCC3=O)cc2)c1C | 2%
CC(Sc1nc(-c2ccccc2)cc(C(F)(F)F)n1)C(=O)N1CCC(C(N)=O)CC1 (stereo not given) | 0%
O=C(Nc1ccc(N2CCCCC2)cc1)c1ccc(F)cc1 | 0%
O=C1CC(c2ccccc2)NC(=O)N1 (stereo not given) | 0%
Cc1ccc(N(C(C)C(=O)Nc2ccc(S(=O)(=O)N3CCOCC3)cc2)S(C)(=O)=O)cc1 (stereo not given) | 0%

SMILES | inhibition
c1cc(C(c2nnnn2C2CCCC2)N2CCOCC2)ccn1 (stereo not given) | 4%
Cc1cc(C(=O)COC(=O)C2COc3ccccc3O2)c(C)n1CC1CCCO1 (stereo not given) | 0%
CN(C)S(=O)(=O)c1ccc(C(=O)NCc2cccs2)cc1 | 4%
CCOC(=O)CCCOC(=O)c1ccc(S(=O)(=O)N(C)C)cc1 | 0%
O=C(Cn1ccc2ccccc2c1=O)NCCC(=O)N1CCN(C2CCCCC2)CC1 | 5%
CS(=O)(=O)N(CC(=O)N1CCc2ccccc2C1)c1ccc2c(c1)OCO2 | 0%
C/C(=N\O)C(=O)C(CN1CCCCC1)CN1CCCCC1 | 0%
Cc1cc(Cl)ccc1OCC(=O)Nn1c(C)ccc1C | 0%
CCOc1cc(C(=O)Nc2c3c(nn2C(C)(C)C)CS(=O)C3)cc(OCC)c1OCC (stereo not given) | 4%
CC(=O)NC1CC2CCCC(C1)N2CC(=O)Nc1ccccc1 (stereo not given) | 3%
Cc1cc(C)c(NC(=O)Cn2cc3c(n2)CCCC3)c(C)c1 | 0%
Cc1nc2ccccc2c2oc(C(=O)NCC3COc4ccccc4O3)cc12 (stereo not given) | 0%
COc1ccc(COC(=O)c2n[nH]c3ccccc23)cc1F | 0%
COCCOC(=O)/C=C1/NC(=O)CS1 | 0%
COc1ccccc1Oc1ccc(S(=O)(=O)N2CCOCC2)cc1S(=O)(=O)N1CCOCC1 | 0%
COc1cccc(S(=O)(=O)Nc2ccc(C(=O)N3CCN(C(=O)c4ccco4)CC3)cc2)c1 | 0%
CCOC(=O)c1ccc(NC(=O)CCNc2c(N3CCCC3)c(=O)c2=O)cc1 | 0%
CC(=O)c1cn(CC(=O)NCc2ccc3c(c2)OCO3)c2ccccc12 | 0%
COc1cc(S(=O)(=O)N(C)C)ccc1F | 1%
Cc1cnc(C(=O)Nc2ccc(-n3cnnn3)cc2)cn1 | 14%
O=C(NC1CCCCC1)C(c1ccccc1)N(Cc1ccco1)C(=O)Cn1cnc2ccccc21 (stereo not given) | 0%
Cc1cccnc1NC(=O)CCCN1C(=O)c2ccccc2C1=O | 0%
CCOc1ccc(S(=O)(=O)Nc2ccc(Cl)cn2)c(C)c1C | 0%
COc1cc(NC(=O)Nc2cccc(Cl)c2)c(OC)cc1NC(=O)CN1CCCCC1 | 2%
CCOC(=O)c1ccc(S(=O)(=O)NC2CCCCCCC2)n1C | 0%

SMILES | inhibition
CC(C)OC(=O)CCCCCN1C(=O)CSC1=S | 1%
Cc1cc(NC(=O)Cn2cnc3c2c(=O)n(C)c(=O)n3C)n(-c2ccccc2)n1 | 0%
COc1ccc2cc(C#N)c(N3CCN(Cc4nnnn4CCC(C)C)CC3)nc2c1 | 8%
c1ccc(N=P(c2nc3ccccc3o2)(N2CCOCC2)N2CCOCC2)cc1 | 0%
CC(c1ccco1)N(C(=O)c1ccc(S(=O)(=O)N2CCCCC2)cc1)c1ccccn1 (stereo not given) | 2%
COc1ccc(CN2C(=O)c3ccccc3C2C(=O)NC2CCCC2)c(OC)c1 (stereo not given) | 0%
CCOC(=O)c1sc2nc(N3CCCC3)c3c(c2c1N)CC(C)(C)OC3 | 0%
O=C(CN(Cc1ccco1)C(=O)c1cc(=O)[nH]c2ccccc12)Nc1ccccc1Br | 0%
CCc1ccc2nc(NC(=O)CSCc3c(C)noc3C)sc2c1 | 6%
CCOC(=O)c1c(N)sn(-c2ccccc2)c1=S | 5%
NC(=O)c1ccccc1NC(=O)CN1CCOCC1 | 6%
CCCCN1C[C@H](O)[C@@H](O)[C@H](O)[C@H]1CO | 0%
CCOC(=O)/C=C1\CC(=O)Nc2nonc2N1 | 4%
CCCN1C(=O)c2cc(C(=O)O)ccc2C1O (stereo not given) | 0%
O=C(O)c1cc(=O)cc(C(=O)O)[nH]1 | 0%
CC(C(=O)N1CC2(C)CC1CC(C)(C)C2)N1C(=O)c2ccccc2C1=O (stereo not given) | 8%
CCN(CC)CCCNC(=O)c1cn(C)c2ccc(S(=O)(=O)N(C)C)cc2c1=O | 10%
CCOC(=O)N1CCN(CC(=O)Nc2cc(C)nn2-c2nc3ccccc3s2)CC1 | 0%
COC(=O)c1c(-c2ccc(F)cc2)noc1N | 2%
CCn1c(=O)cc(SCC(=O)NCC2CCCO2)c2ccccc21 (stereo not given) | 6%
CCOC(=O)c1cc(-c2nnc(-c3ccc(Oc4ccccc4)cc3)o2)c(C)nc1C | 0%
CCn1nc(C)c(NC(=O)c2cc(Br)ccc2Cl)c1C | 15%
CCN1CCN(C(=O)c2cc3c(=O)n(C)c4ccccc4c3n2C)CC1 | 0%
CCSc1nc(O)c(CC)c(=O)n1C(C)CC (stereo not given) | 3%
OC(CN1CCN(c2ccccc2)CC1)c1ccc2c(c1)CCN2 (stereo not given) | 0%

SMILES | inhibition
Cc1cc(Cn2ccnc2)c(C)cc1Cn1ccnc1 | 1%
COc1ccc(C2(CN(C(C)=O)C(C)=O)CCCC2)cc1OC | 2%
CCOc1cc(C2C(C#N)=C(N)Oc3n[nH]c(CC)c32)ccc1OCCN1CCOCC1 (stereo not given) | 0%
O=C(O)c1[nH]nc2c1COc1ccccc1-2 | 6%
COCCn1c(N)c(C(=O)Nc2sc3c(c2C(=O)OC)CCCC3)c2nc3ccccc3nc21 | 1%
O=C(NCCCn1ccnc1)c1csc2ccccc12 | 7%
CC(=O)C1=C(NC(=O)c2ccccc2F)C[C@@H]2[C@H]1C2(C)C | 0%
CCn1c(C(=O)N2CCC(C(=O)N3CCN(c4ccccn4)CC3)CC2)cc2sccc21 | 7%
CCOC(=O)c1[nH]c2ccccc2c1NC(=O)c1ccco1 | 0%
Cc1ccc(Cn2c(C(=O)NCCCN3CCOCC3)cc3sccc32)cc1 | 2%
CCCC(NC(=O)c1ccccc1)c1nc2ccccc2n1Cc1ccc(C(=O)OC)o1 (stereo not given) | 0%
CCCc1cc(C(=O)Nc2ccccc2C(=O)OC)no1 | 0%
COC(=O)C(C)Oc1ccc2c3c(c(=O)oc2c1)CCCCC3 (stereo not given) | 2%
CCN(CC)c1ccc(NC(=O)CN2CCN(CC(=O)Nc3ccccc3F)CC2)cc1 | 1%
Cc1ccc(S(=O)(=O)CCC(=O)Nc2ccc3c(c2)OCO3)cc1 | 6%
CCOCCCNC(=O)C(NC(=O)c1ccccn1)c1ccc(C)cc1 (stereo not given) | 0%
O=C(COC(=O)c1cc(S(=O)(=O)N2CCOCC2)ccc1O)NCC1CCCO1 (stereo not given) | 15%
Cc1ccc(Cl)cc1N1CCN(C(=O)CN2C(=O)c3cccc4cccc2c34)CC1 | 6%
COc1ccc(-c2nnc(SCC(=O)Nc3ccc(Cl)cc3)n2C)cc1 | 0%
CN1CCN(C(=O)c2cnn3c(C(F)F)cc(C4CC4)nc23)CC1 | 6%
CCOC(=O)N1CCN(C(=O)C(NS(=O)(=O)c2cccc3nsnc23)c2ccccc2)CC1 (stereo not given) | 0%
CCOCCCNC(=O)C1CCC(=O)N1CCc1ccccc1 (stereo not given) | 5%
Cn1c(Cl)cnc1C1CC(=O)c2cc(Cl)ccc2O1 (stereo not given) | 7%
O=C(c1ccco1)N1CCN(S(=O)(=O)c2ccc3c(c2)CCN3C(=O)C2CCC2)CC1 | 0%
O=C(CSc1nnc(-c2ccccc2Cl)n1Cc1ccco1)Nc1ccc2c(c1)OCCO2 | 2%
